Results: PubChem BioAssay (Tox21)
Records with an inconclusive call do not appear. Activity calls are given as the source filed them. Unless noted, the call rests on the fitted dose curve; in most records, active means well fitted curve in the direction sought with a large enough effect in the repeat runs; inconclusive means weak or mixed curves; inactive means no such curve, though single readings can be large; an effect the other way counts as inactive or inconclusive.

Columns and labels:
[1] = qHTS assay to test for compound auto fluorescence at 535 nm (green) in HEK293 cells (AID 720680)
[2] = qHTS assay to test for compound auto fluorescence at 460 nm (blue) in HEK293 cell free culture (AID 720681)
How it was run: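 Test compounds were pinned into cell-free culture medium (DMEM with 10% FBS) and fluorescence was read directly at Ex/Em 405/460 nm. Signals were expressed as fluorescence equivalents of triamterene, with DMSO vehicle as control.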

[3] = qHTS assay to test for compound auto fluorescence at 535 nm (green) in HEK293 cell free culture (AID 720682)
How it was run: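 Green-label autofluorescence (485 nm excitation, 535 nm emission) measured on compound added to cell-free culture medium (DMEM, 10% FBS). Output is expressed relative to fluorescein.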

[4] = qHTS assay to test for compound auto fluorescence at 590 nm (red) in HepG2 cell free culture (AID 720684)
How it was run: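 Ex 540 / Em 590 nm read of compound in cell-free MEM (10% FBS). Rose Bengal sodium reference.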

[5] = qHTS assay to test for compound auto fluorescence at 460 nm (blue) in HepG2 cell free culture (AID 720685)
How it was run: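 Cell-free plates of MEM plus 10% FBS received 23 nL compound or DMSO vehicle; blue-channel (405/460 nm) intensity scored against triamterene as reference fluorophore.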

[6] = qHTS assay to test for compound auto fluorescence at 535 nm (green) in HepG2 cell free culture (AID 720686)
[7] = qHTS assay to test for compound auto fluorescence at 460 nm (blue) in HepG2 cells (AID 720687)
How it was run: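 Cells (2,000/well in MEM with 10% FBS) attached overnight at 37 C, then were exposed to compound or DMSO for 1 hr at 37 C, 5% CO2. Fluorescence read at Ex/Em 405/460 nm, expressed as triamterene-equivalent signal.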

[8] = molecular target: Glucocorticoid receptor (Homo sapiens) (UniProt P04150); assay: qHTS assay to identify small molecule agonists of the glucocorticoid receptor (GR) signaling pathway (AID 720691; active means well fitted activation curve with a large enough effect in the signal ratio in the repeat runs, not every such curve was filed as active; the % refers to the signal ratio)
How it was run: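 Agonist-mode qHTS in HeLa cells stably expressing a glucocorticoid-response-element beta-lactamase reporter. Fluorescence intensity read with FRET substrate (2 h, room temperature) after 18 h compound treatment at 37 C.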

[9] = molecular target: Glucocorticoid receptor (Homo sapiens) (UniProt P04150); assay: qHTS assay to identify small molecule antagonists of the glucocorticoid receptor (GR) signaling pathway (AID 720692; active means well fitted inhibition curve with a large enough effect in the signal ratio in the repeat runs, not every such curve was filed as active; the % refers to the signal ratio)
How it was run: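 Inhibition of dexamethasone-driven (5 nM final) beta-lactamase expression was measured in GRE-reporter HeLa cells over 18 h at 37C. Fluorescence was read after 2 h with the B/G FRET substrate at room temperature.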

[10] = qHTS assay to identify small molecule antagonists of the glucocorticoid receptor (GR) signaling pathway - cell viability counter screen (AID 720693); further: nearly all actives have a fitted effect of over 55% in size
[11] = qHTS assay for identifying genotoxic compounds that show differential cytotoxicity against isogenic chicken DT40 cell lines with known DNA damage response pathways - Rev3 mutant cell line (AID 743014); further: nearly all actives have a fitted effect of over 55% in size
[12] = qHTS assay to identify small molecule antagonists of the androgen receptor (AR) signaling pathway - cell viability counter screen (AID 743033; further: nearly all actives have a fitted effect of over 45% in size)
[13] = molecular target: Androgen receptor (Homo sapiens) (UniProt P10275); assay: qHTS assay to identify small molecule antagonists of the androgen receptor (AR) signaling pathway (AID 743035; active means well fitted inhibition curve with a large enough effect in the signal ratio in the repeat runs, not every such curve was filed as active; the % refers to the signal ratio)
How it was run: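 Antagonist mode: AR-bla HEK293 cells co-treated with test compounds and agonist R1881 for 16 h at 37C, 5% CO2. Beta-lactamase activity read as FRET fluorescence after 2 h room-temperature substrate loading.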

[14] = molecular target: Androgen receptor (Homo sapiens) (UniProt P10275); assay: qHTS assay to identify small molecule agonists of the androgen receptor (AR) signaling pathway using the MDA cell line (AID 743040; further: nearly all actives have a fitted effect of over 20% in size)
How it was run: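 Cell-based luciferase reporter: MDA-kb2, MMTV promoter (AR + GR response elements). 16 h compound exposure at 37C; ONE-Glo, 30 min RT, luminescence.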

[15] = qHTS assay to identify small molecule antagonists of the androgen receptor (AR) signaling pathway using the MDA cell line - cell viability counter screen (AID 743041; further: nearly all actives have a fitted effect of over 45% in size)
How it was run: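 In this qHTS counter assay, fluorescence intensity after CellTiter-Fluor addition indicated viability of MDA-kb2 AR-luc cells given compounds and R1881 for 16 h at 37C.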

[16] = molecular target: Androgen receptor (Homo sapiens) (UniProt P10275); assay: qHTS assay to identify small molecule antagonists of the androgen receptor (AR) signaling pathway using the MDA cell line (AID 743042; further: nearly all actives have a fitted effect of over 55% in size)
How it was run: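 MDA-kb2 cells (human breast carcinoma, stably carrying an MMTV-luciferase reporter responsive to AR and GR) were plated at 3,000 cells/well and preincubated 5 hr at 37C, then given compound plus R1881 agonist for 16 h. ONE-Glo luminescence was read.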

[17] = qHTS assay to identify small molecule antagonists of the thyroid receptor (TR) signaling pathway - cell viability counter screen (AID 743064); further: nearly all actives have a fitted effect of over 50% in size
How it was run: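 GH3.TRE-Luc rat pituitary cells dosed after 4 hr plating, co-stimulated with T3 at 1 nM final, incubated 23.5 h at 37 C. Viability measured in the same wells by CellTiter-Fluor fluorescence after 30 min further at 37 C.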

[18] = qHTS assay to test for compound auto fluorescence at 590 nm (red) in HEK293 cell free culture (AID 720683)
How it was run: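 Tox21 10K library compounds were pinned into cell-free DMEM with 10% FBS and fluorescence was read at excitation 540 nm. Activity is expressed as Rose Bengal sodium equivalency.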

[19] = qHTS assay for identifying genotoxic compounds that show differential cytotoxicity against isogenic chicken DT40 cell lines with known DNA damage response pathways - wild type cell line (AID 743012); further: nearly all actives have a fitted effect of over 60% in size
How it was run: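 Viability by ATP luminescence (CellTiter-Glo, 30 min RT) after 40 h compound treatment at 37 C/5% CO2, using 300 parental DNA repair-proficient DT40 cells per well.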

[20] = qHTS assay for identifying genotoxic compounds that show differential cytotoxicity against isogenic chicken DT40 cell lines with known DNA damage response pathways - Rad54/Ku70 mutant cell line (AID 743015); further: nearly all actives have a fitted effect of over 60% in size

Measured: Potency

Glucocorticoid receptor (Homo sapiens), sequence (P04150 whole entry, looked up): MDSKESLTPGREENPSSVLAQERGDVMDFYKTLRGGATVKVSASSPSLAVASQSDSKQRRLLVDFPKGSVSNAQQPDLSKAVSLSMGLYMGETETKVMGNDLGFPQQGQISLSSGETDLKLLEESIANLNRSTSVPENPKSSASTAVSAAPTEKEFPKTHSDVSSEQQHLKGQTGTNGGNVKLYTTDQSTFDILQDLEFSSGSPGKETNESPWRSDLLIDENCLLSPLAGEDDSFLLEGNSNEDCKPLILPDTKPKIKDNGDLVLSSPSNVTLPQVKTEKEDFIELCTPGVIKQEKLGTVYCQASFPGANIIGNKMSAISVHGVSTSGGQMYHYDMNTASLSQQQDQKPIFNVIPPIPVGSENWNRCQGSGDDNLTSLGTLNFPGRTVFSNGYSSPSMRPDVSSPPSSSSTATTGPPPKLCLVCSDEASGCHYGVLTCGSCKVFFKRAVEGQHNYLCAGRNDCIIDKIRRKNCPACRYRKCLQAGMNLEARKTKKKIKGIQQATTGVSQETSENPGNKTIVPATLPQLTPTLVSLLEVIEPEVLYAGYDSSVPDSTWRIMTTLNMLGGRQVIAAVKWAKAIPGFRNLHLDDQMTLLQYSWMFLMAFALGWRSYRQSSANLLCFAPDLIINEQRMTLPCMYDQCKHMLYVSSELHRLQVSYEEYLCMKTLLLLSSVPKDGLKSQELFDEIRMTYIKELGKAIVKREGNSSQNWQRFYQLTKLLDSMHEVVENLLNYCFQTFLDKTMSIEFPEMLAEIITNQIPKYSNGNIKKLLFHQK
Androgen receptor (Homo sapiens), sequence (P10275 whole entry, looked up): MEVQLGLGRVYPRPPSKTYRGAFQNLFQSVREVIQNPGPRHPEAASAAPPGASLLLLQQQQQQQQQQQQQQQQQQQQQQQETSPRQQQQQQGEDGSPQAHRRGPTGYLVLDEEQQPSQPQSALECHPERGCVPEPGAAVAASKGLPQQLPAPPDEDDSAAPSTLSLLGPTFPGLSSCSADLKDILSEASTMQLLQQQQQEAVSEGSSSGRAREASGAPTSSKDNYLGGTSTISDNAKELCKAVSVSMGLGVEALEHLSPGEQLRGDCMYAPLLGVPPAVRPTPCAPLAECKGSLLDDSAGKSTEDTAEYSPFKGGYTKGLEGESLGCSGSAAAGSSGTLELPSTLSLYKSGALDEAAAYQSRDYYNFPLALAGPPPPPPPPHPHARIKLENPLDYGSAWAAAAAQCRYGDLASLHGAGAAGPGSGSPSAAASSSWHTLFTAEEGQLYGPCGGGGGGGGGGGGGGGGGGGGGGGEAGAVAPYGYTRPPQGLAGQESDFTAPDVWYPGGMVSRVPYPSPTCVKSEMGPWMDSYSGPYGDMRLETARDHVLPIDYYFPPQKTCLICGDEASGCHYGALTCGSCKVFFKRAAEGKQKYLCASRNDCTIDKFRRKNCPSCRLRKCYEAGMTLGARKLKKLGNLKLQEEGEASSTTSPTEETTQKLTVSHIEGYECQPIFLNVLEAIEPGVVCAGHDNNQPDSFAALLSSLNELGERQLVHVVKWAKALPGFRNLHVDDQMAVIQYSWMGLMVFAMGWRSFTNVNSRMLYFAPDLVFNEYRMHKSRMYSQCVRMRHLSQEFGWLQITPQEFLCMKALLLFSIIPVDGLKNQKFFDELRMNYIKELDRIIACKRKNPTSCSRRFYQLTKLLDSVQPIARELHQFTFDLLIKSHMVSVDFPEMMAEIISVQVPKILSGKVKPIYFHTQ

CCOC(=O)COc1cc(-n2ncc(C(F)(F)F)c(C)c2=O)c(F)cc1Cl
not listed: [18] | [19] | [20]
inactive: all other assays above

CO[Si](C)(OC)c1ccccc1
not listed: [5] | [8] | [9] | [11] | [13] | [14] | [16]
inactive: all other assays above

CNC(=O)Nc1ccc(Cl)c(Cl)c1
not listed: [5] | [9] | [11] | [13] | [17] | [18] | [20]
inactive: all other assays above

CC(=O)OCC(=O)[C@@]1(O)[C@H](C)C[C@H]2[C@@H]3CCC4=CC(=O)C=C[C@]4(C)[C@@]3(F)[C@@H](O)C[C@@]21C
not listed: [5] | [8] | [9] | [11] | [13] | [14] | [15] | [16]
inactive: all other assays above

Cc1ccc(-c2ncc(Cl)cc2-c2ccc(S(C)(=O)=O)cc2)cn1
not listed: [8] | [9] | [11] | [18]
inactive: all other assays above

CCN1CCOCC1
not listed: [8] | [9] | [13] | [14] | [15] | [16] | [18]
inactive: all other assays above

O=C(O)CNC(=O)c1ccc(CO)o1
not listed: [5] | [8] | [9] | [13] | [14] | [16] | [18]
inactive: all other assays above

NC(CCC(=O)O)C(=O)O (stereo unspecified)
not listed: [8] | [13] | [14] | [16] | [18]
inactive: all other assays above

CCO[Si](OCC)(OCC)c1ccccc1
not listed: [5] | [8] | [13] | [14] | [16] | [17]
inactive: all other assays above
